HttQ103 aggreg: qHTS Multiplex Assay to Identify Dual Action Probes in a Cell Model of Huntington: Aggregate Formation (GFP). PC12 HttQ103-GFP aggregates, Acumen cytometry, 40 h. Potency, µM (highest dose often 46.1 µM), without a hit: at the top dose activity change, negative = inhibition, hits mostly inhibitors. 220,000 tested, 1.1% active. AID 1688, 2009; also: % is scaled to controls: 0 for no effect and ±100 for the full control effect; nearly all actives have a fitted effect of over 60% in size
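Read-out: GFP aggregate count by laser scanning cytometer (488 nm excitation, 500-530 nm emission, 1–25 µm objects >6 SD above background). Cells: PC12, inducible HTTex1-Q103-GFP, 100 nM tebufenozide; compounds titrated.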
NPSR antagonist: qHTS Assay for Antagonists of the Neuropeptide S Receptor: cAMP Signal Transduction; AID 1461, 2008; 220,000 tested, 1% active; Potency, µM (doses to about 38.3 µM), for the others: at the highest dose activity change, negative = inhibition, hits mostly inhibitors; Q6W5P4; CHO-NPSR cells, cAMP TR-FRET, antagonist mode; also: % is scaled to controls: 0 for no effect and ±100 for the full control effect; nearly all actives have a fitted effect of over 50% in size
Target sequence (Q6W5P4 whole entry, looked up): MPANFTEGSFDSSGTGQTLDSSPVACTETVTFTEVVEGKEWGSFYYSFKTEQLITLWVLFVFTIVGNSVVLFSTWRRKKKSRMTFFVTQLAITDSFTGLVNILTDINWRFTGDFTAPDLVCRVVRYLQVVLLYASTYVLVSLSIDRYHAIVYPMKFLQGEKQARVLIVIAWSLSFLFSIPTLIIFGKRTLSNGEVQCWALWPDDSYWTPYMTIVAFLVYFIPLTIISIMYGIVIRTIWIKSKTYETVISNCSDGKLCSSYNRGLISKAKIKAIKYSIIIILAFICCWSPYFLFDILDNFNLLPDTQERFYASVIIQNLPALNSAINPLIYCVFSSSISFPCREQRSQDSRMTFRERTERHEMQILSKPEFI
IMPase Li cell: qHTS Assay for Identifying the Cell-Membrane Permeable IMPase Inhibitors: Potentiation with Lithium. 210,000 tested, 0.35% active. Potency, µM (doses to about 59.4 µM), inactives show top-dose activity, negative = IMPase inhibition, usual class: inhibitors. CHO-M1 cells, IP1 TR-FRET (IP-One), carbachol + lithium;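 also: IP1 builds up when IMPase is blocked and the TR-FRET signal falls; plate controls were basal vehicle for no effect and high inhibitor control for full effect; nearly all actives have a fitted effect of over 50% in size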
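CHO-M1, 2000 cells/well, 16–30 h culture; cpd + low Li+, 30 min 37C; lysis with d2-IP1/Eu-anti-IP1 Ab, 10 min RT; TR-FRET 665/620 ratio and 620 channel; AC50 via Hill.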
ERK EGF inh: qHTS Assay for Inhibitors of the ERK Signaling Pathway using a Homogeneous Screening Assay; Stimulation with EGF. HEK293-V1b, EGF-stimulated phospho-ERK AlphaScreen. Potency, µM (doses to about 11.5 µM), for inactives: at the top dose activity change, negative = inhibition, hits mostly inhibitors. 130,000 tested, 0.41% active;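 also: plate controls were stimulated vehicle wells for no effect and unstimulated vehicle basal for full effect; nearly all actives have a fitted effect of over 55% in size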
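Readout: AlphaScreen signal for phosphorylated ERK in lysed HEK293 cells stably expressing V1b. Stimulus 25 nM EGF, 5 min, following 30 min compound exposure. Data scaled to DMSO basal and full EGF activation.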
HTT ATP protect: qHTS Multiplex Assay to Identify Dual Action Probes in a Cell Model of Huntington: Cytoprotection (ATP); PC12 HTT-Q103 induced, cytoprotection, ATP luminescence, 40 h; Potency, µM (highest dose often 56.4 µM), inactives show cytoprotection (ATP increase), actives largely listed as activators; 230,000 tested, 0.14% active; also: % of control where 0% means no effect; nearly all actives have a fitted effect of over 45% in size
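PC12 cells stably carrying ecdysone-inducible Htt exon 1 (Q103)–GFP were induced with 100 nM tebufenozide (final) alongside library compounds in a dose series. Cytoprotection was scored as retained ATP by ATPlite luminescence.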
The depositor's hits bear a star; [ ] = remark or other dose. Only some compounds are listed: those with a hit (about 1.9% of all), similar ones and a draw of the others. Calls follow the shape of the dose curve; as a rule, active = well fitted curve in the direction sought with a large enough effect; inconclusive = small, poorly fitted or top-dose-only effect, or another doubt; inactive = no such curve, though single readings can be large; an effect the other way counts as inactive or inconclusive. Potency is read from the fitted curve at half-maximal effect.

`COc1cccc([C@@H]2Oc3ccc(Br)cc3C[C@H]2OC(=O)N[C@H]2CCCc3ccccc32)c1` gave IMPase Li cell 23%, ERK EGF inh -5% and HTT ATP protect -55%.
`O=S(=O)(Nc1nc2ccccc2nc1Cl)c1ccc(Cl)cc1` gave HttQ103 aggreg 6%, NPSR antagonist -28%, IMPase Li cell -26%, ERK EGF inh 1% and HTT ATP protect 5%[0.074 µM].
For CC1=C(C)/C(=N\OS(=O)(=O)c2ccccc2)C=CC1=O the results were HttQ103 aggreg inconclusive, NPSR antagonist 5µM*, IMPase Li cell 60%[38.3 µM] and HTT ATP protect -118%.
Screening O=C(CCc1ccccc1)n1nc(-c2ccccc2)nc1NCc1ccco1 returned HttQ103 aggreg 25µM*, NPSR antagonist -12%[46.1 µM], IMPase Li cell 11%, ERK EGF inh 3% and HTT ATP protect 6%[10 µM].
O=C(Nc1ccccc1)Nc1ccc(Cl)c([N+](=O)[O-])c1 was read as HttQ103 aggreg 13µM*, NPSR antagonist -31%, IMPase Li cell 14%, ERK EGF inh -3% and HTT ATP protect -9%[0.074 µM].
For Cc1ccc2oc(-c3ccccc3C(=O)O)cc(=O)c2c1 the results were HttQ103 aggreg 9%, NPSR antagonist 1%[46.1 µM], IMPase Li cell -9%[38.3 µM] and HTT ATP protect 15%[0.074 µM].
Oc1ccc(/C=N/Nc2cc(N3CCCC3)nc(N3CCCC3)n2)cc1 was read as HttQ103 aggreg 19%, NPSR antagonist -24%[46.1 µM], IMPase Li cell 20%[38.3 µM] and HTT ATP protect -6%.
Screening O=[N+]([O-])c1ccc(O)c(Nc2ncnc3ccc(Br)cc23)c1 returned HttQ103 aggreg 32µM*, NPSR antagonist -34%, IMPase Li cell 13%, ERK EGF inh 25µM* and HTT ATP protect -157%.
Screening C=CCN1CCc2c(cc(O)c(O)c2Br)[C@H](c2ccccc2)C1 returned HTT ATP protect -11%[1.9 µM].
For Cn1nnnc1SCCNCc1cc(Cl)ccc1OCc1ccccc1 the results were HttQ103 aggreg 25µM*, NPSR antagonist 8%, IMPase Li cell 1%, ERK EGF inh inconclusive and HTT ATP protect 17%[10 µM].
`Cc1ccc(Cl)cc1N1CCN(C(=O)c2ccc(CN3CCOCC3)cc2)CC1` gave HttQ103 aggreg -22%, NPSR antagonist -21%[46.1 µM], IMPase Li cell 25%[38.3 µM] and HTT ATP protect 8%.
For CN(C)c1ccc2nc3c(C(=O)O)cc(=O)c(O)c-3oc2c1 the results were IMPase Li cell 73% and HTT ATP protect -5%[10 µM].
COc1ccc(-c2cc(-c3ccc(OC)cc3)c(C#N)c(SC)n2)cc1 was read as HttQ103 aggreg -4%, NPSR antagonist 13µM*, IMPase Li cell 11µM*, ERK EGF inh 3% and HTT ATP protect -2%[10 µM].
Screening Cc1c(Nc2scc(-c3ccccc3)[n+]2-c2ccccc2)c(=O)n(-c2ccccc2)n1C returned HttQ103 aggreg -5%, NPSR antagonist -33%, IMPase Li cell 10%, ERK EGF inh -5% and HTT ATP protect -17%.
For CN(C)c1ccc(C(=O)Nc2nc3c(s2)CCCC3)cc1 the results were HttQ103 aggreg 5%, NPSR antagonist -50%, IMPase Li cell 14%, ERK EGF inh 22µM* and HTT ATP protect -44%[10 µM].
`Nc1ccccc1[N+](=O)[O-]` gave IMPase Li cell 11% and HTT ATP protect -9%.
`NS(=O)(=O)c1ccc(CNC(=O)c2cc(-c3ccccn3)nc3ccc(Cl)cc23)cc1` gave HttQ103 aggreg 9%, NPSR antagonist 13µM*, IMPase Li cell inconclusive, ERK EGF inh 1%[57.5 µM] and HTT ATP protect -18%.
`COc1ccc(C(=O)CSc2nc(N)nc(SC)c2C#N)cc1` gave HttQ103 aggreg -11%, NPSR antagonist 10%[46.1 µM], IMPase Li cell 6.3µM* and HTT ATP protect -7%.
Screening O=C(Nc1ccccc1Cc1ccccc1)c1oc2ccccc2c1COc1ccccc1 returned HttQ103 aggreg -3%, NPSR antagonist -18%, IMPase Li cell 5%, ERK EGF inh 5% and HTT ATP protect 15%[10 µM].
Screening COc1cccc(Cn2nnc(C(=O)Nc3ccc(C)cc3)c2N)c1 returned HttQ103 aggreg 4%, NPSR antagonist -29%[46.1 µM], IMPase Li cell inconclusive and HTT ATP protect -15%.
Screening CCCc1ccc(OCc2ccc(C(=O)N3CCN(c4ccccn4)CC3)o2)c(OC)c1 returned HttQ103 aggreg 18µM*, NPSR antagonist -28%[46.1 µM], IMPase Li cell 47%[38.3 µM] and HTT ATP protect -16%[0.074 µM].
O=C(NNc1nc2ccc(Cl)cc2s1)c1cc(-c2cccs2)nc2ccccc12 was read as HttQ103 aggreg 14µM*, NPSR antagonist 2%, IMPase Li cell 15% and ERK EGF inh inconclusive.
For CC(=O)O[C@@]1(C(C)=O)CCC2C3C=C(Cl)C4=CC(=O)C5CC5[C@@]4(C)C3CC[C@]21C (some centres undefined) the results were IMPase Li cell 30%, ERK EGF inh 6% and HTT ATP protect -78%.
`Cc1sc(NC(=O)CN2CCOCC2)nc1-c1ccc2c(c1)CCN2S(=O)(=O)c1ccccc1` gave HttQ103 aggreg 7.1µM*, NPSR antagonist -17%[46.1 µM], IMPase Li cell 33%[38.3 µM] and HTT ATP protect -17%.
`CC(C)C(=O)N(c1ccc2oc(=O)sc2c1)S(=O)(=O)c1cccs1` gave NPSR antagonist -10%[46.1 µM], IMPase Li cell -12%[38.3 µM] and HTT ATP protect 13µM*.
Screening Cc1ccc2c(c1)-c1c(ssc1=S)C(C)(C)N2C(=O)c1ccco1 returned HttQ103 aggreg -22%, NPSR antagonist inconclusive, IMPase Li cell 15%, ERK EGF inh 13µM* and HTT ATP protect 14%[10 µM].
O=C(CSc1ccc2nnc(-c3ccc(F)cc3)n2n1)NCC1CCCO1 (centres undefined) was read as HttQ103 aggreg 4%, NPSR antagonist 3%[46.1 µM], IMPase Li cell 25µM* and HTT ATP protect -14%.
CCCCc1nc2c(c3c1C[C@H](C)OC3)CN(S(=O)(=O)CCCC)CC2 was read as IMPase Li cell 7% and HTT ATP protect 0%[10 µM].
For CCOC(=O)Cc1c(C)nc2c(-c3ccc(Cl)cc3)c(C)[nH]n2c1=O the results were HttQ103 aggreg 18µM*, NPSR antagonist -8%[46.1 µM], IMPase Li cell 3%[38.3 µM] and HTT ATP protect -68%.
Screening Cc1ccc([S+](=O)([O-])N(c2ccccc2)[S+](=O)([O-])C(F)(F)F)cc1 returned IMPase Li cell 8%, ERK EGF inh -10% and HTT ATP protect -30%.

Bioassay records deposited in PubChem BioAssay by National Center for Advancing Translational Sciences (NCATS).
